Measured values taken from PubChem BioAssay (NCATS).
Where “and” joins values, the source holds several entries; their conditions need not be identical. Identical values can stand only once. Results filed as inconclusive are left out. Calls of active or inactive are those of the source. Calls follow the shape of the dose curve; as a rule, active = well fitted inhibition curve with a large enough effect; inconclusive = small, poorly fitted or top-dose-only effect; inactive = flat fitted curve, though single readings scatter.

Legend:
P93_24 = assay: qHTS profiling for inhibitors of Plasmodium falciparum proliferation (AID 504749); details: P. falciparum in erythrocytes, SYBR Green DNA, 72 h; series mostly up to 28.7 µM
Outline: (§1)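 Parasite proliferation within erythrocytes, 72 h exposure. Endpoint: SYBR Green I fluorescence after overnight lysis at room temperature. Controls: 0.29 uM artemisinin, DMSO.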

P94_40 = assay: as above; details: P. falciparum in erythrocytes, SYBR Green DNA, 72 h; series mostly up to 28.7 µM
Outline: as §1

PAD = assay: as above; details: P. falciparum in erythrocytes, SYBR Green DNA, 72 h; series mostly up to 28.7 µM
Outline: as §1

PC15 = assay: as above; details: P. falciparum in erythrocytes, SYBR Green DNA, 72 h; series mostly up to 28.7 µM
Outline: as §1

PC26 = assay: as above; details: P. falciparum in erythrocytes, SYBR Green DNA, 72 h; series mostly up to 28.7 µM
Outline: as §1

PC49 = assay: as above; details: P. falciparum in erythrocytes, SYBR Green DNA, 72 h; series mostly up to 28.7 µM
Outline: as §1

SC27B = assay: as above; details: P. falciparum in erythrocytes, SYBR Green DNA, 72 h; series mostly up to 28.7 µM
Outline: as §1

TAB109 = assay: as above; details: P. falciparum in erythrocytes, SYBR Green DNA, 72 h; series mostly up to 28.7 µM
Outline: as §1

TAB113 = assay: as above; details: P. falciparum in erythrocytes, SYBR Green DNA, 72 h; series mostly up to 28.7 µM
Outline: as §1

TAB165 = assay: as above; details: P. falciparum in erythrocytes, SYBR Green DNA, 72 h; series mostly up to 28.7 µM
Outline: as §1

CRL-7250 = normal cell line; assay: Cytotoxic Profiling of Annotated Libraries Using Quantitative High-Throughput Screening (AID 1296008); details: Five cell lines viability, CellTiter-Glo ATP luminescence, 48-72 h; max response: active compounds read low; as to max response: % is scaled to controls: 0 for no effect and ±100 for the full control effect
Outline: (§2)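 Compounds were pin-transferred onto cells and incubated 48 or 72 hr at 37 degree Celsius, 95% humidity. CellTiter-Glo was added, plates sat 10 min at room temperature, then ATP-coupled luminescence was imaged as the viability read-out.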

HEK293 = assay: as above; details: Five cell lines viability, CellTiter-Glo ATP luminescence, 48-72 h; max response: active compounds read low
Outline: as §2

HaCat [1] = assay: as above; details: Five cell lines viability, CellTiter-Glo ATP luminescence, 48-72 h; max response: active compounds read low
Outline: as §2

KB-3-1 = assay: as above; details: Five cell lines viability, CellTiter-Glo ATP luminescence, 48-72 h; max response: active compounds read low
Outline: as §2

NIH3T3 = assay: as above; details: Five cell lines viability, CellTiter-Glo ATP luminescence, 48-72 h; max response: active compounds read low
Outline: as §2

HACAT [2] = assay: qHTS assay to identify novel small-molecules to repurpose for Merkel cell carcinoma treatment (AID 1296009); details: MCC and control cell lines, CellTiter-Glo viability, 72 h; at 44.8 µM (top of the series) unless noted
Outline: (§3)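 qHTS format: cells treated with library compounds in DMSO across 8 (NPC) or 11 (MIPE) concentrations. Readout after 72 hr at 37 degree celsius was CellTiter-Glo luminescence.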

HEK293T = assay: as above; details: MCC and control cell lines, CellTiter-Glo viability, 72 h; at 44.8 µM (top of the series) unless noted
Outline: as §3

MCC-13 = assay: as above; details: MCC and control cell lines, CellTiter-Glo viability, 72 h; series mostly up to 46 µM
Outline: as §3

MCC-26 = assay: as above; details: MCC and control cell lines, CellTiter-Glo viability, 72 h; series mostly up to 46 µM
Outline: as §3

W2 = assay: qHTS profiling for inhibitors of Plasmodium falciparum proliferation (AID 504749); details: P. falciparum in erythrocytes, SYBR Green DNA, 72 h; series mostly up to 28.7 µM
Outline: as §1
Also: nearly all actives have a fitted effect of over 60% in size.
Potency is read from the fitted curve at half-maximal effect.

CNNCc1ccc(C(=O)NC(C)C)cc1
inactive: Potency (P93_24) | Potency (P94_40) | Potency (PAD) | Potency (PC15) | Potency (PC26) | Potency (PC49) | Potency (SC27B) | Potency (TAB109) | Potency (TAB113) | Potency (TAB165) | outcome (CRL-7250) | max response (HEK293) 2.6% | outcome (HEK293) | max response (HaCat [1]) -9.48% | outcome (HaCat [1]) | max response (KB-3-1) -11.6% | outcome (KB-3-1) | max response (NIH3T3) -4.42% | outcome (NIH3T3) | outcome (HACAT [2]) | outcome (HEK293T) | Potency (MCC-13) | Potency (MCC-26)

CN(C)CCc1c[nH]c2ccc(CS(=O)(=O)N3CCCC3)cc12
inactive: Potency (P93_24) | Potency (P94_40) | Potency (PAD) | Potency (PC15) | Potency (PC26) | Potency (PC49) | Potency (SC27B) | Potency (TAB109) | Potency (TAB113) | Potency (TAB165) | Potency (W2) | max response (CRL-7250) -0.155% and 1.13% | max response (HEK293) -11.2% and 1.86% | max response (HaCat [1]) -24.1% | outcome (HaCat [1]) | max response (KB-3-1) 10.6% and 7.32% | max response (NIH3T3) -1.45% and -5.53% | outcome (HACAT [2]) | Potency (MCC-13)

CCC(=O)O[C@]1(C(=O)SCF)[C@H](C)C[C@H]2[C@@H]3C[C@H](F)C4=CC(=O)C=C[C@]4(C)[C@@]3(F)[C@@H](O)C[C@@]21C
inactive: outcome (CRL-7250) | max response (HEK293) 1.44% and 1.99% | max response (HaCat [1]) 0.77% | outcome (HaCat [1]) | max response (KB-3-1) 26.7% | outcome (KB-3-1) | max response (NIH3T3) 1.81% and -2.44% | outcome (HACAT [2]) | Potency (MCC-13) | Potency (MCC-26)

OC(Cn1cncn1)(Cn1cncn1)c1ccc(F)cc1F
inactive: Potency (P93_24) | Potency (P94_40) | Potency (PAD) | Potency (PC15) | Potency (PC26) | Potency (PC49) | Potency (SC27B) | Potency (TAB109) | Potency (TAB113) | Potency (TAB165) | Potency (W2) | max response (CRL-7250) 2.49% and -1.86% | max response (HEK293) -0.0788% and -5.53% | max response (HaCat [1]) -29.4% | outcome (HaCat [1]) | max response (KB-3-1) -2.5% and 5.59% | max response (NIH3T3) -0.561% and -16.4% | outcome (HACAT [2]) | Potency (MCC-13) | Potency (MCC-26)

Cn1c(=O)c2c(ncn2CC(O)CO)n(C)c1=O (stereo unspecified)
inactive: max response (CRL-7250) 2.57% and -3.36% | max response (HEK293) -3.34% and -13.7% | max response (HaCat [1]) 2.18% | outcome (HaCat [1]) | max response (KB-3-1) 3.89% | outcome (KB-3-1) | max response (NIH3T3) 2.82% and -0.547% | outcome (HACAT [2]) | Potency (MCC-13) | Potency (MCC-26)

CCn1cc(C(=O)O)c(=O)c2cc(F)c(N3CCNCC3)cc21
active: Potency (W2) 2.56 µM
inactive: Potency (PAD) | Potency (PC15) | Potency (PC26) | Potency (PC49) | Potency (SC27B) | Potency (TAB113) | Potency (TAB165) | max response (CRL-7250) -1.25% and -6.48% | max response (HEK293) -12.4% and -3.6% | max response (HaCat [1]) -20% | outcome (HaCat [1]) | max response (KB-3-1) -20.2% and -20.3% | outcome (KB-3-1) | max response (NIH3T3) -0.113% and -7.16% | outcome (HACAT [2]) | Potency (MCC-13)

COc1ccccc1OCC(O)COC(N)=O (stereo unspecified)
inactive: max response (CRL-7250) -1.17% | outcome (CRL-7250) | max response (HaCat [1]) -15.7% | outcome (HaCat [1]) | max response (KB-3-1) 5.86% and 1.39% | max response (NIH3T3) 4.42% and 1.69% | outcome (HACAT [2]) | outcome (HEK293T) | Potency (MCC-13) | Potency (MCC-26)

CCN(C)C(=O)Oc1cccc([C@H](C)N(C)C)c1
inactive: Potency (P93_24) | Potency (P94_40) | Potency (PAD) | Potency (PC15) | Potency (PC26) | Potency (PC49) | Potency (SC27B) | Potency (TAB109) | Potency (TAB113) | Potency (TAB165) | Potency (W2) | max response (CRL-7250) -5.92% and -3.92% | max response (HEK293) -9.47% | outcome (HEK293) | max response (HaCat [1]) -4.32% | outcome (HaCat [1]) | max response (KB-3-1) 1.39% and 1.13% | max response (NIH3T3) 1.74% and -5.17% | outcome (HACAT [2]) | outcome (HEK293T) | Potency (MCC-13) | Potency (MCC-26)

S=P(N1CC1)(N1CC1)N1CC1
inactive: Potency (P93_24) | Potency (P94_40) | Potency (PAD) | Potency (PC15) | Potency (PC26) | Potency (PC49) | Potency (SC27B) | Potency (TAB109) | Potency (TAB113) | Potency (TAB165) | Potency (W2) | max response (CRL-7250) -10.3% | outcome (CRL-7250) | outcome (HaCat [1]) | max response (KB-3-1) 19% and 33.9% and 9.73% | max response (NIH3T3) -7.91% | outcome (HACAT [2]) inactive [at 92 µM] | Potency (MCC-13)

COC(=O)Nc1nc2ccc(C(=O)c3ccccc3)cc2[nH]1
active: Potency (CRL-7250) 5.9 µM | Potency (KB-3-1) 0.623 µM | Potency (NIH3T3) 18.8 µM and 2.64 µM | Potency (MCC-13) 3.72 µM
inactive: Potency (P93_24) | Potency (P94_40) | Potency (PAD) | Potency (PC15) | Potency (PC49) | Potency (SC27B) | Potency (TAB109) | Potency (TAB113) | Potency (TAB165) | max response (HEK293) -90.7% | max response (HaCat [1]) 4.64% | outcome (HaCat [1]) | outcome (HACAT [2])

O=C(O)CSCC(=O)NC1CCSC1=O (stereo unspecified)
inactive: max response (CRL-7250) -2.44% | outcome (CRL-7250) | outcome (HaCat [1]) | outcome (KB-3-1) | max response (NIH3T3) 2.01% | outcome (NIH3T3) | outcome (HACAT [2]) | outcome (HEK293T) | Potency (MCC-13) | Potency (MCC-26)
